Screening data (PubChem BioAssay)
Only some compounds are listed: those with a hit (about 2.2% of all), similar ones and a draw of the others.
HGIII-sPLA2 inh: Inhibits HGIII-sPLA2 liposome hydrolysis, primary screen | QFRET BODIPY PC-A2 liposome hydrolysis, fluorescence | inhibition, % at 12.2 µM | hit rate 0.56% among 370,000;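 active means inhibition above mean plus 3 SD of compounds lying within the high and low control bounds, cut at about 19% in these data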;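 further: 0% = median of test compound wells and 100% = no enzyme DMSO wells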
Target sequence (Q9NZ20 whole entry, looked up): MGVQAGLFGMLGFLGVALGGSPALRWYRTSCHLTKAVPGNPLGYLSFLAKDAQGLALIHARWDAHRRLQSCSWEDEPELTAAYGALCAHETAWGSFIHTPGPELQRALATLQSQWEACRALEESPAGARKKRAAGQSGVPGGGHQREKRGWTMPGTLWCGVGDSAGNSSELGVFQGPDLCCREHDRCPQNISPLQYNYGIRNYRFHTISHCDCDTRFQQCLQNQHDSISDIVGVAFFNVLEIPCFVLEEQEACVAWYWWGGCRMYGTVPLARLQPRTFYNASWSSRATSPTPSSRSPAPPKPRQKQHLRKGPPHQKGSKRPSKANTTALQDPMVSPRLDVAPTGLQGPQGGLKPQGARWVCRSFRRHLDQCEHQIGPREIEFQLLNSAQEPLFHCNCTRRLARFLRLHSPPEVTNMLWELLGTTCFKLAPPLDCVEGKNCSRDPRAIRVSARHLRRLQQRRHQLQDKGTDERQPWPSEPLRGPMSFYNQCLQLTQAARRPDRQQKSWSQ
SKN-1 inh: inhibitors of C. elegans SKN-1; C. elegans VP596 Pgst-4::GFP/RFP ratio, acrylamide-induced, 24 h; inhibition, % at 21.8 µM; hit rate 0.49% among 360,000; AID 624304;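 active means interference check ratio from 0.5 to 1.5 plus GFP to RFP signal ratio inhibition reaching or exceeding a fixed threshold, cut at about 30% in these data, passing the limit was not always enough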
Efflux pump inh: inhibitors of Candida antifungal efflux pumps expressed in yeast; inhibition, % at 10 µM; S. cerevisiae Candida pump triplex, Nile Red efflux; hit rate 0.44% among 330,000;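 active means plate passing quality check with inhibition over a set limit, or well fluorescence over plate mean plus 4 SD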;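 further: Nile Red retained in pooled yeast measured as flow cytometry median fluorescence; 0% = buffer negative control and 100% = Enniatin B positive control; higher means more Nile Red kept so more efflux inhibition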
SUMO Mot1 rescue: SUMOylation pathway inhibition by Mot1-301 growth rescue | S. cerevisiae Mot1-301 growth rescue, ATP luminescence, 38.5C; percent above DMSO median, 100 means doubled | growth rescue, % at 18.8 µM | hit rate 1% among 320,000;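 active means every valid replicate shows activation above 250% relative to neutral control wells; inactive means the rest, any valid replicate at or below 250%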;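 further: OY570 slx delta 5 strain wells were the positive control but not used for scaling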
Cmpd fluor yeast: flagged as fluorescent in efflux inhibitor counter-screen. AID 588517. shares compounds with Efflux pump inh. hit rate 4% among 1,700. S. cerevisiae AD/pABC3, compound fluorescence, flow cytometry. fluorescence ratio to DMSO, % at 10 µM;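 active means fluorescence ratio to DMSO above its plate's cutoff, the plate mean ratio plus 5 SD, cut at about 210% in these data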;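 further: unstained yeast with no Nile Red so the signal is compound autofluorescence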
Mdr1 pump inh: Candida Mdr1 efflux pump inhibition; inhibition, % at 10 µM; shares compounds with Efflux pump inh; S. cerevisiae AD/CaMDR1, Nile Red efflux, flow cytometry; hit rate 1% among 1,700; in the data active means inhibition above about 26%;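 further: 0% = DMSO vehicle and 100% = reference inhibitor; higher means more Nile Red retained so more efflux inhibition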
CaCdr2 efflux inh: blocks the Candida albicans Cdr2 efflux pump in yeast; shares compounds with Efflux pump inh; S. cerevisiae AD/CaCDR2, Nile Red retention, flow cytometry; Nile Red retention ratio vs DMSO, % at 10 µM; hit rate 4% among 1,700; AID 588520; in the data active means Nile Red retention ratio vs DMSO above about 190%;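 further: higher ratio means more blocking of Cdr2 efflux of the dye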
Cdr1 pump inh: inhibitors of Candida albicans Cdr1 efflux pump; AID 588522; inhibition, % at 10 µM; hit rate 1% among 1,700; shares compounds with Efflux pump inh; S. cerevisiae AD/CaCDR1, Nile Red efflux, flow cytometry;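 active means inhibition above the screen-wide mean plus twice its standard deviation, cut at about 32% in these data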
An asterisk follows results filed as active; / = not tested or not shown; + = active, no number.

SMILES	HGIII-sPLA2 inh	SKN-1 inh	Efflux pump inh	SUMO Mot1 rescue	Cmpd fluor yeast	Mdr1 pump inh	CaCdr2 efflux inh	Cdr1 pump inh
COc1ccccc1NC(=S)NNC(=O)c1ccc(O)cc1	9	-10	0	10	/	/	/	/
CCOc1ccc(-c2cc(C(=O)N3CCN(C)CC3)c3ccccc3n2)cc1	-3	-15	0	-2	99	0	105	0
Cc1cc(C)c(NC(=O)Cn2c(=O)n(Cc3ccco3)c(=O)c3ccccc32)c(C)c1	7	-11	1.1*	-4	100	0	97	0
Cc1ccc(C)c(NC(=O)C(c2ccccc2)N2CCN(CC(=O)N3CCOCC3)CC2)c1 (configuration not stated)	7	-9	0	-4	/	/	/	/
CCOC(=O)N1CCN(C(=O)c2ccc3c(c2)sc2nc(-c4ccc(OC)cc4)cn23)CC1	-1	3	0	19	/	/	/	/
CC(C)CNC(=O)NC(=O)COc1c(F)c(F)cc(F)c1F	-7	4	0	-6	/	/	/	/
O=C(CC1C[C@H](C(=O)N2CCOCC2)[C@@]2(CCC3CCCC3)c3[nH]c4ccccc4c3CCN2C1=O)NCC12CC3CC(CC(C3)C1)C2 (some centres not stated)	11	2	1.2*	9	109	0	123	0
Cc1ccc(C(=O)NCCCNC(=O)COc2ccc(Cl)cc2)cn1	0	3	0	-15	/	/	/	/
COc1ccccc1Nc1nnc(SCc2nnc(-c3cc(OC)c(OC)c(OC)c3)o2)s1	-12	1	0	127	/	/	/	/
CCC(=O)N1CCC2(CC1)Oc1ccc(Cl)cc1C(=O)C21CC(c2ccc(Cl)cc2)=NO1 (configuration not stated)	-10	7	0	19	107	0	108	0
CN(C)C(=O)N1CCN(C(=O)[C@H](CCc2ccccc2)NC(=O)[C@H]2O[C@@H](n3cnc4c(N)ncnc43)[C@H](O)[C@@H]2O)CC1	-1	/	/	/	/	/	/	/
CC1(C(=O)NS(=O)(=O)c2cccs2)CCN1C(=O)Cc1ccc(Cl)cc1Cl (configuration not stated)	-1	-12	/	/	/	/	/	/
N#CC(C#N)=C1C=C2C=C(N3CCCCC3)CCC2CC1 (configuration not stated)	/	/	9.3*	64	179	1	232*	1
CCOc1ccc(C(=O)Nc2cccc(-c3nc4cccnc4o3)c2)cc1Cl	/	-10	1.0*	-1	113	0	114	0
CCCCNC(=O)C1c2ccccc2OCC(=O)N1CCOC (configuration not stated)	1	-9	/	/	/	/	/	/
CC(=O)c1c(N2CCOCC2)[nH]c(-c2ccccc2)nc1=S	-3	1	0	2	102	0	101	0
CCOC(=O)c1c(C)[nH]c(C)c1C(=O)COC(=O)/C=C/c1ccc(Cl)cc1	-8	3	8.3*	-26	102	0	101	0
COc1ccccc1C1CCN(Cc2c(C)[nH]c3ccccc23)CC1	-17	-24	0.9*	-16	108	0	96	0
CC(=O)Nc1ccc(N/C=C/C(=O)c2ccco2)cc1	-5	0	0	1	/	/	/	/
Clc1nc(Nc2ccccc2)nc(Nc2ccccc2)n1	3	21	11*	-6	101	0	104	0
CC(C)CC(=O)Nc1ccc(S(=O)(=O)Nc2nccs2)cc1	-6	-12	0	85	/	/	/	/
CCCN1CCCCC(NC(=O)c2cccs2)C1=O (configuration not stated)	5	/	/	/	/	/	/	/
CSc1nsc(SC)c1C(=O)NC(=O)Nc1cccnc1	4	-2	0.8*	-21	107	0	112	0
CN(C)c1ccc(/C=C/C=C2/SC(=S)N(c3ccccc3)C2=O)cc1	14	58	2.4*	-2	+	1	547*	1
CCN=C1NC(c2ccccc2C(F)(F)F)C(C(=O)OC)=C(C)N1Cc1ccc(C(F)(F)F)cc1 (configuration not stated)	-10	/	/	/	/	/	/	/
SMILES	HGIII-sPLA2 inh	SKN-1 inh	Efflux pump inh	SUMO Mot1 rescue	Cmpd fluor yeast	Mdr1 pump inh	CaCdr2 efflux inh	Cdr1 pump inh
O=C(Nc1cccc(C(=O)O)c1)/C(=C\c1ccccc1Cl)NC(=O)c1ccco1	-5	-5	-6	-21	/	/	/	/
COc1ccc(-c2nc(Cn3c(SCc4cccc(F)c4)nc4ccncc43)c(C)o2)cc1OC	-9	-3	0.5*	-10	108	1	106	0
CCOCCn1cnc2sc(C(=O)NCCCN3CCOCC3)c(C)c2c1=O	1	15	0	-2	/	/	/	/
COc1ccc(N2C(=O)c3n[nH]c(C)c3C2c2cccc(C(F)(F)F)c2)cc1 (configuration not stated)	-2	/	/	/	/	/	/	/
CCN(CC)c1ccc(C=N/C(C#N)=C(\N)C#N)cc1	3	28	0.7*	-13	128	1	348*	2
Cc1cc(=O)oc2cc(OC(C(=O)O)c3ccccc3)ccc12 (configuration not stated)	9	-8	1.1*	3	101	0	87	0
COc1cccc(/C=C/c2ccc3cccc(O)c3n2)c1	-1	17	0	-1	/	/	/	/
Cc1cc(C(=O)COC(=O)c2ccc[nH]c2=O)c(C)n1-c1ccc(F)cc1	3	6	28*	-11	115	0	112	0
Clc1ccccc1CSc1nncn1NC/C=C/c1ccccc1	-48	0	7.6*	8	103	0	112	0
O=C(C1CCCO1)N1CCN(C(=S)Nc2ccc(F)cc2)CC1 (configuration not stated)	10	-4	2.5*	/	107	0	108	0
CCN1CCN(Cc2ccc(NC(=O)c3ccc(C)c(NC(=O)c4nccnc4N)c3)cc2C(F)(F)F)CC1	-8	22	0	10	/	/	/	/
CC(=O)c1c(N2CCN(Cc3ccccc3)CC2)[nH]c(-c2ccccc2)nc1=S	0	14	0.5*	142	134	1	104	1
CC(C)CCN1CCC(n2nccc2NC(=O)C2CCOC2)CC1 (configuration not stated)	-1	-3	1.4*	-9	99	0	112	0
COc1ccc(CC(=O)OCC(=O)NC(=O)NC23CC4CC(CC(C4)C2)C3)cc1	-26	6	0.7*	22	113	0	106	0
O=C(c1ccc2ccccc2n1)N1CCN(S(=O)(=O)c2ccccc2)CC1	7	16	0	5	/	/	/	/
Cc1cccc(-n2ccnc2SCC(=O)c2c(N)n(C3CC3)c(=O)[nH]c2=O)c1C	-4	2	0	3	/	/	/	/
